Source: PubChem (several laboratories)
phage Ecoli inh: growth loss of phage-infected E. coli, primary screen, RecBCD inhibitor project, absorbance, with phage, HTS; hit rate 0.26% among 360,000; inhibition, % at 11.9 µM; in the data active = inhibition above about 11%
Tat transport: E. coli Tat export inhibitors, primary screen, MC4100, TorA-mCherry reporter, fluorescence, single point | hit rate 0.036% among 340,000 | inhibition, % at 10 µM;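 active = mean replicate inhibition at least 50% and at least half of replicates individually reaching 50%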;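 note: exported cargo escapes ClpAP degradation while cytoplasmic cargo is degraded and loses fluorescence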
AddAB inh: growth inhibition of E. coli expressing H. pylori AddAB, primary screen, AddAB inhibitor project, absorbance | hit rate 0.29% among 330,000 | AID 435030, 2010 | inhibition, % at 11.9 µM; in the data active = inhibition above about 12%
E coli growth-1: E. coli growth inhibition, primary screen, OD600; Escherichia coli growth, 23 h; active compounds read low; OD600 absorbance (concentration not given with the values); hit rate 0.21% among 330,000; AID 1053175, 2014;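 active = OD600 absorbance below the run mean of sample wells minus 3.6 SD, in any replicate, cut at about 0.56 in these data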
E coli growth-2: E. coli V3065 growth inhibition, primary screen, counter-screen for AddAB inhibitor project, absorbance, OD600; inhibition, % at 11.9 µM; hit rate 0.27% among 330,000; AID 449728, 2010; 18 h;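 active = inhibition above the campaign's mean inhibition across all tested compounds plus 3 SD, cut at about 9.9% in these data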;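 note: uninfected addAB+ strain grown without phage in ampicillin broth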
AddAB confirm: growth loss of phage-infected E. coli expressing H. pylori AddAB, confirmation, AddAB inhibitor project, absorbance, E. coli V3065, T4 phage, triplicate | shares compounds with AddAB inh | inhibition, % at 11.9 µM | OD; T4 phage with gene 2 nonsense mutations | hit rate 64% among 880;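 active = mean inhibition above a set limit taken from the earlier primary screen, cut at about 13% in these data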;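 note: higher means less bacterial growth since AddAB block lets phage replicate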
RecBCD counter: growth loss of RecBCD+ E. coli with mutant T4 phage, counter-screen for AddAB inhibitor project, absorbance, V66 E. coli; shares compounds with AddAB inh; OD growth; inhibition, % at 11.9 µM; hit rate 73% among 880; AID 488955, 2010;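 active = mean inhibition above the mean of solvent-only control wells plus 3 SD, cut at about 4% in these data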;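 note: optical density read after an 18 h incubation at 37 °C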
bact viab count: bacterial viability inhibition counter-screen, confirmation, counter-screen for AddAB inhibitor project, absorbance; shares compounds with AddAB inh; absorbance (AddAB counterscreen); inhibition, % at 11.9 µM; hit rate 35% among 880; in the data active = inhibition above about 25%
Of the large screens only hits and unclear results are named; the others gave an inactive call (follow-up assays come after a bar, where shown). The list is not random: actives were taken first. Their share in the collection is about 0.51%.

CCn1cc(C(=O)NN)c(=O)c2cc(F)c(N3CCN(C)CC3)cc21	AddAB inh 17.9, E coli growth-2 15.8 | AddAB confirm 47.3 | RecBCD counter inactive | bact viab count 29.1
NC(=O)c1ccsc1NC(=O)COC(=O)c1ccc([N+](=O)[O-])o1	AddAB inh 97, E coli growth-2 13 | AddAB confirm 97 | RecBCD counter 8.3 | bact viab count inactive
O=C(CCN1CCN(c2ccccc2)CC1)N/N=C/c1ccc([N+](=O)[O-])o1	AddAB inh 26.4 (no result: E coli growth-1) | AddAB confirm 78.1 | RecBCD counter inactive | bact viab count inactive
COc1ccccc1C=NNC(=O)c1ccc(NC(=O)c2ccccc2Br)cc1	none (no result: phage Ecoli inh, Tat transport, AddAB inh, E coli growth-2)
CCOc1ccc(NC(=S)N2CCn3c(nc4ccccc43)C2)cc1	AddAB inh 20.8, E coli growth-2 13.3 (no result: phage Ecoli inh, Tat transport, E coli growth-1) | AddAB confirm 28.3 | RecBCD counter 19.1 | bact viab count inactive
O=C(Cn1cc(C(=O)c2ccco2)c2ccccc21)Nc1ccccc1	AddAB inh 17, E coli growth-2 16 | AddAB confirm inactive | RecBCD counter 11 | bact viab count inactive
CC(C)CC(=O)NC(c1cccs1)c1ccc2cccnc2c1O (centres undefined)	AddAB inh 26, E coli growth-2 35 (no result: phage Ecoli inh) | AddAB confirm 26 | RecBCD counter 23 | bact viab count inactive
O=C1NCCCC1C(=O)N1CCCCC1 (centres undefined)	none
CC[n+]1c(/C=C/N(C)c2ccccc2)n(-c2ccccc2)c2ccc(-c3nc4ccccc4s3)cc21	AddAB inh 18, E coli growth-1 0.38, E coli growth-2 35 (no result: phage Ecoli inh) | AddAB confirm 52 | RecBCD counter 6.7 | bact viab count inactive
O=C1C=C(O)c2c(O)cc(O)c(O)c2C1=O	AddAB inh 13 | AddAB confirm 14 | RecBCD counter 9.8 | bact viab count inactive
O=C(N/N=C\c1cccc(Cl)c1)c1ccc(Cn2cc(Br)c([N+](=O)[O-])n2)o1	AddAB inh 29, E coli growth-2 26 (no result: E coli growth-1) | AddAB confirm 29 | RecBCD counter 4.2 | bact viab count inactive
CCc1ccc(NC(=S)NCc2cccnc2)cc1	AddAB inh 14, E coli growth-2 11 | AddAB confirm inactive | RecBCD counter 6.7 | bact viab count inactive
Cc1cccc(C=NNC(=O)c2ccc(F)cc2)n1	none (no result: phage Ecoli inh, Tat transport, AddAB inh, E coli growth-2)
NS(=O)(=O)c1ccc(CCNC(=O)CSc2ccsc2[N+](=O)[O-])cc1	AddAB inh 16, E coli growth-2 15 | AddAB confirm 40 | RecBCD counter 5.4 | bact viab count 32
CCCCNC(=O)O[C@@H]1C[C@H]2CCCC(=O)N3CC[C@@H](C1)[C@@H]23	none (no result: E coli growth-1)
O=S(=O)(c1cnccc1N1CCN(N=Cc2ccc(Cl)cc2)CC1)N1CCCCC1	none (no result: phage Ecoli inh, Tat transport, AddAB inh, E coli growth-2)
Cc1cccc(-c2cc(=O)c(C(=O)O)cn2-c2ccc(F)cc2F)c1	none
Cn1c(=O)c2c(nc(CN3CCC(C(N)=O)CC3)n2Cc2c(F)cccc2Cl)n(C)c1=O	none
CC(C)Cc1cc(C(=O)NCCN2CCOCC2)no1	AddAB inh 19 | AddAB confirm inactive | RecBCD counter inactive | bact viab count inactive
O=C(Nc1cccc2ccccc12)c1ccc([N+](=O)[O-])o1	none
COc1ccc(N(CC(=O)NN=Cc2cccc(OC)c2OC)S(=O)(=O)c2ccccc2)cc1	none (no result: phage Ecoli inh, Tat transport, AddAB inh, E coli growth-2)
CCCNC(=O)Cn1c(=O)oc2cc(S(=O)(=O)N3CCCC3)ccc21	AddAB inh 55, E coli growth-2 37 | AddAB confirm inactive | RecBCD counter inactive | bact viab count inactive
NS(=O)(=O)c1cc2c(cc1Cl)NCNS2(=O)=O	AddAB inh 55, E coli growth-2 38 | AddAB confirm 100 | RecBCD counter 6.2 | bact viab count 75
COc1ccc(C(=O)NC(=S)NNC(=O)c2ccccc2C)cc1	none
Cc1cccc2cc(C#N)c(N3CCC(O)CC3)nc12	AddAB inh 13 | AddAB confirm inactive | RecBCD counter inactive | bact viab count inactive
Cc1ccc(Oc2ccc(C=NO)cn2)cc1	none (no result: phage Ecoli inh, Tat transport, AddAB inh, E coli growth-2)
CCCn1c(NC(=O)c2cccc(C)c2C)nc2ccccc21	none (no result: phage Ecoli inh)
CN1CCN(C(c2ccc(F)cc2)c2ccc3cccnc3c2O)CC1 (centres undefined)	none (no result: phage Ecoli inh, AddAB inh, E coli growth-2)
CC(=O)NC1CCCN(O)C(=O)/C=C(\C)CCOC(=O)C(NC(C)=O)CCCN(O)C(=O)/C=C(\C)CCOC(=O)C(NC(C)=O)CCCN(O)C(=O)/C=C(\C)CCOC1=O (centres undefined)	AddAB inh 21, E coli growth-2 16 (no result: phage Ecoli inh, Tat transport, E coli growth-1) | AddAB confirm 14 | RecBCD counter 15 | bact viab count inactive
C#Cc1ccc(C2C=C(C(=O)N3CCN(Cc4ccccc4)CC3)OC(OCC)C2CCCO)cc1 (centres undefined)	none (no result: phage Ecoli inh, Tat transport, AddAB inh, E coli growth-2)
O=C(CCCO)CCCCCCCCCC1NC(CO)C(O)C1O (centres undefined)	none (no result: phage Ecoli inh, Tat transport, AddAB inh, E coli growth-2)
COc1cc(NS(=O)(=O)c2ccc(NC(=S)NC(=O)c3sc4ccccc4c3Cl)cc2)ncn1	AddAB inh 13 | AddAB confirm inactive | RecBCD counter inactive | bact viab count inactive
O=C(Nc1ccc(C2=NCCN2)cc1)c1ccc(C(=O)Nc2ccc(C3=NCCN3)cc2)c([N+](=O)[O-])c1	Tat transport 64, AddAB inh 27, E coli growth-2 25 (no result: E coli growth-1) | AddAB confirm 86 | RecBCD counter 29 | bact viab count 28
O=C(Nc1ccccn1)c1ccc([N+](=O)[O-])o1	AddAB inh 98.2, E coli growth-2 72.5 (no result: phage Ecoli inh) | AddAB confirm 56.8 | RecBCD counter 17.4 | bact viab count 62.3
Cc1cc(NC(=O)Nc2cccc([N+](=O)[O-])c2)no1	none
CC1CN(C(C)CO)C(=O)c2cccc(NS(=O)(=O)c3cccs3)c2OC1CN(C)CC1CCCCC1 (centres undefined)	none (no result: phage Ecoli inh, Tat transport, AddAB inh, E coli growth-2)
NC(=S)N/N=C/c1ccc(C(F)(F)F)cc1	none (no result: E coli growth-1)
O=C(Cc1cccs1)NCCn1ccc2ccccc21	AddAB inh 99, E coli growth-2 95 | AddAB confirm inactive | RecBCD counter inactive | bact viab count inactive
CC(=O)Nc1ccc(C(=O)OCC(=O)Nc2c(F)cccc2F)cc1	AddAB inh 90, E coli growth-2 74 | AddAB confirm inactive | RecBCD counter inactive | bact viab count inactive
c1ccc(CC2=NCCN2)cc1	Tat transport inconclusive
NC(=S)N/N=C/c1ncc(C(F)(F)F)cc1Cl	AddAB inh 23, E coli growth-2 18 (no result: phage Ecoli inh, E coli growth-1) | AddAB confirm 18 | RecBCD counter 18 | bact viab count inactive
COc1ccc(C2=NS(=O)(=O)N(C)C(C(=O)NCc3ccco3)=C2)cc1OC	none
